Measured values from PubChem BioAssay (NCI).
The panel holds about 79,000 compounds, 15% with a hit somewhere; the sample as a whole holds those more often. A number with no mark means an inactive call. Calls of active or inactive are those of the source. Rule as the data show it: active = growth inhibition above about 70%; inactive = the rest.

Tests used:
[1] = NCI Yeast Anticancer Drug Screen. Data for the rad50 strain (AID 155);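 also: 0% = growth of vehicle-only cultures of the same strain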; details: S. cerevisiae rad50 strain growth inhibition; at 50.0 µM; active compounds read high
In short: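 Compounds were tested on a yeast strain with an engineered DNA damage repair alteration; the reported value is growth inhibition normalised to vehicle treatment.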

[2] = NCI Yeast Anticancer Drug Screen. Data for the mec2-1 strain (AID 157); details: S. cerevisiae mec2-1 strain, at 50.0 µM, active compounds read high
In short: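 Test agents were screened against the mec2-1 yeast strain, with defined DNA repair or cell cycle alteration. Growth was scored as inhibition against vehicle-only controls.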

[3] = NCI Yeast Anticancer Drug Screen. Data for the sgs1 mgt1 strain (AID 161);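 also: 0% = growth of cultures given vehicle only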; details: S. cerevisiae sgs1 mgt1 strain, at 50.0 µM, active compounds read high
In short: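 Inhibition of yeast growth, normalised to vehicle-treated controls, is reported for a strain bearing genetic alterations in DNA damage repair.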

[4] = NCI Yeast Anticancer Drug Screen. Data for the cln2 rad14 strain (AID 165);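 also: 0% = growth equal to vehicle treated cultures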; details: S. cerevisiae cln2 rad14 strain, at 50.0 µM, active compounds read high
In short: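 Growth of compound-exposed yeast (cln2 rad14 genotype) measured and expressed as inhibition relative to vehicle.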

[5] = NCI Yeast Anticancer Drug Screen. Data for the bub3 strain (AID 167); details: S. cerevisiae bub3 mutant strain, at 50.0 µM, active compounds read high
In short: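 Growth of a checkpoint-deficient yeast mutant is measured after compound exposure. Values represent inhibition relative to vehicle.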

[6] = NCI Yeast Anticancer Drug Screen. Data for the mlh1 rad18 strain (AID 175); details: S. cerevisiae mlh1 rad18 strain growth inhibition; at 50.0 µM; active compounds read high
In short: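 In this whole-cell yeast screen, a strain with altered DNA damage repair is challenged with compound, and its growth is measured against matched vehicle-treated controls.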

CCOC(=O)CC1C(C)C(C)NC(C)C1C (configuration not stated)
growth inhibition [1]: -1.85%
growth inhibition [2]: -24.3%
growth inhibition [3]: -20.2%
growth inhibition [4]: 12.1%
growth inhibition [5]: 2.95%
growth inhibition [6]: 5.75%

COC(=O)c1ccc(C)[nH]1
growth inhibition [1]: -12.8%
growth inhibition [2]: 10.4%
growth inhibition [3]: -22.2%
growth inhibition [4]: 26.6%
growth inhibition [5]: 6.4%
growth inhibition [6]: -1.8%

Cc1cccc(C)c1NCC1CO1 (configuration not stated)
growth inhibition [1]: -17.4%
growth inhibition [2]: -14.3%
growth inhibition [3]: -6.3%
growth inhibition [4]: 13.2%
growth inhibition [5]: -17.6%
growth inhibition [6]: -11.2%

O=C(CC(c1ccccc1)N1CCCCC1)OC(c1ccccc1)c1ccc(Br)cc1 (configuration not stated)
growth inhibition [1]: 12.9%
growth inhibition [2]: 4.05%
growth inhibition [3]: 11.6%
growth inhibition [4]: 7.95%
growth inhibition [5]: 6.4%
growth inhibition [6]: 2.8%

CC(C)C1CCC(O)CC1 (configuration not stated)
growth inhibition [1]: -14.5%
growth inhibition [2]: 1.9%
growth inhibition [3]: -3.55%
growth inhibition [4]: -32.2%
growth inhibition [5]: 10.3%
growth inhibition [6]: 9.05%

Nc1nc(-c2ccccc2)nc(N)c1C=O
growth inhibition [1]: -21.8%
growth inhibition [2]: -21.9%
growth inhibition [3]: -43.2%
growth inhibition [4]: -4.95%
growth inhibition [5]: -6.9%
growth inhibition [6]: -20.6%

CSc1nnc(CF)c(=O)[nH]1
growth inhibition [1]: -1.4%
growth inhibition [2]: -1.35%
growth inhibition [3]: -12.3%
growth inhibition [4]: -4.2%
growth inhibition [5]: -7.05%
growth inhibition [6]: -14.4%

CCCN=C1NS(=O)(=O)c2ccccc21
growth inhibition [1]: 8.35%
growth inhibition [2]: -14.8%
growth inhibition [3]: -15.3%
growth inhibition [4]: -11.8%
growth inhibition [5]: -7.55%
growth inhibition [6]: -7.7%

COc1cc2nccnc2cc1OC
growth inhibition [1]: 10.1%
growth inhibition [2]: 7.05%
growth inhibition [3]: 3.35%
growth inhibition [4]: -7.45%
growth inhibition [5]: 6.55%
growth inhibition [6]: 21.2%

O=C1C(Cc2ccccc2)CCCC1Cc1ccccc1 (configuration not stated)
growth inhibition [1]: -5.25%
growth inhibition [2]: 17.3%
growth inhibition [3]: -8.05%
growth inhibition [4]: -21.5%
growth inhibition [5]: -6.4%
growth inhibition [6]: 3.35%

O=C(O)c1cccc2c1CCCC2
growth inhibition [1]: -2.7%
growth inhibition [2]: 7.35%
growth inhibition [3]: -21.6%
growth inhibition [4]: 0.05%
growth inhibition [5]: -11.6%
growth inhibition [6]: 8.05%

[Cl][Pd][Cl].[NH-]CC1(C[NH-])CCCCC1
growth inhibition [1]: 3.5%
growth inhibition [2]: -1.1%
growth inhibition [3]: 3.75%
growth inhibition [4]: -64.2%
growth inhibition [5]: 7.7%
growth inhibition [6]: 5.95%

ON=C1c2cc(Cl)ccc2-c2ccc(Cl)cc21
growth inhibition [1]: 5.25%
growth inhibition [2]: 4.05%
growth inhibition [3]: 18.1%
growth inhibition [4]: -40.8%
growth inhibition [5]: 5.45%
growth inhibition [6]: 16.6%

CC(=O)OC1C(C)OC(n2cnc3c(=O)[nH]cnc32)C1OC(C)=O (configuration not stated)
growth inhibition [1]: 2.95%
growth inhibition [2]: -15.6%
growth inhibition [3]: -0.45%
growth inhibition [4]: -3.45%
growth inhibition [5]: -2%
growth inhibition [6]: 10.8%

CCCCCCCCCCCCCCOc1ccc(S(=O)(=O)/N=C(\N)NC(N)=NCCCCCCCCCC)cc1
growth inhibition [1]: 30.2%
growth inhibition [2]: -9.6%
growth inhibition [3]: 10.2%
growth inhibition [4]: -21.1%
growth inhibition [5]: -2.2%
growth inhibition [6]: 2.15%

O=C(O)c1ccccc1SC(Sc1ccccc1C(=O)O)c1ccccc1
growth inhibition [1]: -11.8%
growth inhibition [2]: -10.7%
growth inhibition [3]: -2.35%
growth inhibition [4]: -7.85%
growth inhibition [5]: 12.1%
growth inhibition [6]: 10.6%

CN(C)N=Nc1ccc(Cl)cc1C(=O)O
growth inhibition [1]: 14.8%
growth inhibition [2]: 12.3%
growth inhibition [3]: 20.7%
growth inhibition [4]: 2.2%
growth inhibition [5]: 17.9%
growth inhibition [6]: 41%

Cc1ccc2[nH]c(=O)cc(C)c2c1
growth inhibition [1]: 15.2%
growth inhibition [2]: -0.45%
growth inhibition [3]: 13.8%
growth inhibition [4]: 20.2%
growth inhibition [5]: 8.15%
growth inhibition [6]: 30.8%

CC(CCNC(=S)S)CC(C)(C)C.[Zn+2] (configuration not stated)
growth inhibition [1]: 9.75%
growth inhibition [2]: 15.1%
growth inhibition [3]: -7.55%
growth inhibition [4]: -36%
growth inhibition [5]: -4.65%
growth inhibition [6]: -1%

O=C1CN(C(=O)c2ccccc2)C(=S)N1
growth inhibition [1]: 22.5%
growth inhibition [2]: 6.7%
growth inhibition [3]: 11.7%
growth inhibition [4]: -17.9%
growth inhibition [5]: 4.75%
growth inhibition [6]: 4.5%

CC1SC2(C(=O)N(CN3CCCCC3)c3ccccc32)N(c2ccccc2)C1=O (configuration not stated)
growth inhibition [1]: 15.4%
growth inhibition [2]: -0.45%
growth inhibition [3]: -30.9%
growth inhibition [4]: -0.8%
growth inhibition [5]: 3.9%
growth inhibition [6]: -0.1%

COc1cc(Br)c(C=O)cc1OC
growth inhibition [1]: 10.5%
growth inhibition [2]: 22.9%
growth inhibition [3]: 13.6%
growth inhibition [4]: -16.1%
growth inhibition [5]: 2.95%
growth inhibition [6]: 5.5%

COc1ccc(OC)c(NC(=O)Sc2c(Cl)c(Cl)nc(Cl)c2Cl)c1
growth inhibition [1]: 18.4%
growth inhibition [2]: 13.2%
growth inhibition [3]: 16.2%
growth inhibition [4]: -8.9%
growth inhibition [5]: -0.05%
growth inhibition [6]: -10.2%

Cn1c(O)c2c(c1O)C(=Nc1ccccc1)c1ccccc1C2=O
growth inhibition [1]: 89.2% (active)
growth inhibition [2]: 98.5% (active)
growth inhibition [3]: 93% (active)
growth inhibition [4]: 94.2% (active)
growth inhibition [5]: 98.6% (active)
growth inhibition [6]: 97.9% (active)

COc1cccc(N2C(=O)c3c(c4[nH]c5ccccc5c4c4ccc(C(C)(C)C)cc34)C2=O)c1
growth inhibition [1]: -19.2%
growth inhibition [2]: -15.1%
growth inhibition [3]: -15.4%
growth inhibition [4]: 18.3%
growth inhibition [5]: -34%
growth inhibition [6]: -12.1%

COc1ccc(C(=O)N2CCOCC2)cc1
growth inhibition [1]: -8%
growth inhibition [2]: -16.6%
growth inhibition [3]: -0.9%
growth inhibition [4]: 31.9%
growth inhibition [5]: -3.05%
growth inhibition [6]: -10.6%

Fc1ccc2nncc(/C=C/c3ccccn3)c2c1
growth inhibition [1]: 41.8%
growth inhibition [2]: -3.55%
growth inhibition [3]: 4.2%
growth inhibition [4]: -16.9%
growth inhibition [5]: 24.2%
growth inhibition [6]: 19.4%

Cc1ccc(NC(=O)CC2C(=O)Nc3ccccc3S2(=O)=O)c(C)c1 (configuration not stated)
growth inhibition [1]: -24.6%
growth inhibition [2]: -24.8%
growth inhibition [3]: -6.8%
growth inhibition [4]: 20.6%
growth inhibition [5]: -2.85%
growth inhibition [6]: -10.6%

Cc1cc(C)nc(NS(=O)(=O)c2ccc(NC(=O)c3ccc(Cl)c4c(Nc5ccc(S(=O)(=O)Nc6nc(C)cc(C)n6)cc5)c5ccccc5nc34)cc2)n1
growth inhibition [1]: 28.1%
growth inhibition [2]: 41.3%
growth inhibition [3]: 27.8%
growth inhibition [4]: 34.2%
growth inhibition [5]: 27.8%
growth inhibition [6]: 30.4%

COC(=O)c1ccccc1C1CN=NC12Cc1c(ccc3c1CCC3)C2=O (configuration not stated)
growth inhibition [1]: -4.35%
growth inhibition [2]: -5.95%
growth inhibition [3]: -15.1%
growth inhibition [4]: -9.7%
growth inhibition [5]: 27.9%
growth inhibition [6]: -0.85%

CSc1nnc2c3ccccc3ccn12
growth inhibition [1]: 4.9%
growth inhibition [2]: 11.6%
growth inhibition [3]: -2.25%
growth inhibition [4]: -3.3%
growth inhibition [5]: -14.1%
growth inhibition [6]: 52.5%

CC(C)C[C@H](NC(=O)[C@H](CCc1ccccc1)NC(=O)c1ccc2ccccc2n1)B(O)O
growth inhibition [1]: 60.8%
growth inhibition [2]: 64.7%
growth inhibition [3]: 55.5%
growth inhibition [4]: 73.8% (active)
growth inhibition [5]: 84.7% (active)
growth inhibition [6]: 82.5% (active)

CN(C)C(=O)c1cccnc1
growth inhibition [1]: 0.25%
growth inhibition [2]: -4.25%
growth inhibition [3]: -4.8%
growth inhibition [4]: 27.1%
growth inhibition [5]: -18.2%
growth inhibition [6]: -2.35%

CCOc1ccc(N2C(=O)NC3(c4ccccc4)N(C)C(=O)N(C)C23c2ccccc2)cc1 (configuration not stated)
growth inhibition [1]: -2.7%
growth inhibition [2]: -7.95%
growth inhibition [3]: 13.8%
growth inhibition [4]: 1.3%
growth inhibition [5]: 17.1%
growth inhibition [6]: -16.8%

COC(=O)c1c2cccccc-2c(C(=O)OC)c1N
growth inhibition [1]: 15%
growth inhibition [2]: 17.9%
growth inhibition [3]: 28.8%
growth inhibition [4]: -24.8%
growth inhibition [5]: 36%
growth inhibition [6]: 42.6%

O=C1c2scnc2-c2nccc3c2c1nc1ccccc13
growth inhibition [1]: 60.3%
growth inhibition [2]: 75.5% (active)
growth inhibition [3]: 66.8%
growth inhibition [4]: 53.2%
growth inhibition [5]: 80.9% (active)
growth inhibition [6]: 74.9% (active)

CC(=O)OC12C3C4C1C1C2C3C41OC(C)=O (configuration not stated)
growth inhibition [1]: -4.95%
growth inhibition [2]: 11.8%
growth inhibition [3]: -24.1%
growth inhibition [4]: 0.9%
growth inhibition [5]: -16.4%
growth inhibition [6]: -7.5%

CCN(CC)c1nc(N(CC)CC)nc(N(CC)CC)n1
growth inhibition [1]: -1%
growth inhibition [2]: 14.8%
growth inhibition [3]: 2.75%
growth inhibition [4]: -30.6%
growth inhibition [5]: 13.8%
growth inhibition [6]: 0.2%

OC1(Cl)c2cccc3cccc(c23)C1(O)Cl (configuration not stated)
growth inhibition [1]: -0.8%
growth inhibition [2]: 5.8%
growth inhibition [3]: 2.6%
growth inhibition [4]: -9.45%
growth inhibition [5]: 0.25%
growth inhibition [6]: -14.1%

CC1=CC(C)S(=O)(=O)C1 (configuration not stated)
growth inhibition [1]: -38.4%
growth inhibition [2]: -46.2%
growth inhibition [3]: -89.1%
growth inhibition [4]: -5.7%
growth inhibition [5]: -57.8%
growth inhibition [6]: -16.7%

Nc1ccc(S(=O)(=O)NC(=O)NCc2ccccc2)cc1
growth inhibition [1]: 0.7%
growth inhibition [2]: -5%
growth inhibition [3]: 3.5%
growth inhibition [4]: -33%
growth inhibition [5]: -10.6%
growth inhibition [6]: -9.55%

Cc1ccccc1C(c1ccccc1C)C(CC(=O)O)CC(=O)O
growth inhibition [1]: 11.7%
growth inhibition [2]: 14.2%
growth inhibition [3]: 10.6%
growth inhibition [4]: -102%
growth inhibition [5]: 5.05%
growth inhibition [6]: -2.6%
